Reference: the supplement of paper PMC12067093, “Discovery and optimisation of a covalent ligand for TRIM25 and its application to targeted protein ubiquitination” (Chemical Science, 2025)
The full data set covers some 21,000 targets. This sample favours those with the largest changes.

These targets were tested with Cc1cc(ccc1-c1ccccc1)C(=O)N1CCCN(CC1)C(=O)CCl [compound 10] (assay: probe-labelled cysteine peptide fold change vs DMSO (competition) (log2 fold change); higher = less target engagement (more negative = stronger competition)). Conditions: 10 µM; THP-1; incubation time: 4 h.
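Also: competitive profiling in live THP-1 cells: cysteine peptides tagged with an iodoacetamide desthiobiotin (IA-DTB) probe, intensity after compound treatment relative to DMSO-treated cells.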

Sequence of UniProt P50579 (P50579 whole entry, looked up): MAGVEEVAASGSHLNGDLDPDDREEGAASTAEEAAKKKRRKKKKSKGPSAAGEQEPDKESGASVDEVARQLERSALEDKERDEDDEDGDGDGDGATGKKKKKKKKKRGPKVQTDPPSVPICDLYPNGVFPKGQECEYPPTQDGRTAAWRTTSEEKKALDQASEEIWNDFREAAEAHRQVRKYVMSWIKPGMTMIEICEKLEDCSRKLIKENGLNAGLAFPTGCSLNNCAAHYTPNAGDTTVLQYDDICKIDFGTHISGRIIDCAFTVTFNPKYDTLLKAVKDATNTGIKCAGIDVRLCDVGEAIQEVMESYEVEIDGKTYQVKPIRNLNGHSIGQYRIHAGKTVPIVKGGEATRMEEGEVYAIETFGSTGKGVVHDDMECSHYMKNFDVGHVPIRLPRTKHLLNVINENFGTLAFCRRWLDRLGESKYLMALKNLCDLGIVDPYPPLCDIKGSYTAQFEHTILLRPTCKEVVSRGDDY
Sequence of UniProt P33991 (P33991 whole entry, looked up): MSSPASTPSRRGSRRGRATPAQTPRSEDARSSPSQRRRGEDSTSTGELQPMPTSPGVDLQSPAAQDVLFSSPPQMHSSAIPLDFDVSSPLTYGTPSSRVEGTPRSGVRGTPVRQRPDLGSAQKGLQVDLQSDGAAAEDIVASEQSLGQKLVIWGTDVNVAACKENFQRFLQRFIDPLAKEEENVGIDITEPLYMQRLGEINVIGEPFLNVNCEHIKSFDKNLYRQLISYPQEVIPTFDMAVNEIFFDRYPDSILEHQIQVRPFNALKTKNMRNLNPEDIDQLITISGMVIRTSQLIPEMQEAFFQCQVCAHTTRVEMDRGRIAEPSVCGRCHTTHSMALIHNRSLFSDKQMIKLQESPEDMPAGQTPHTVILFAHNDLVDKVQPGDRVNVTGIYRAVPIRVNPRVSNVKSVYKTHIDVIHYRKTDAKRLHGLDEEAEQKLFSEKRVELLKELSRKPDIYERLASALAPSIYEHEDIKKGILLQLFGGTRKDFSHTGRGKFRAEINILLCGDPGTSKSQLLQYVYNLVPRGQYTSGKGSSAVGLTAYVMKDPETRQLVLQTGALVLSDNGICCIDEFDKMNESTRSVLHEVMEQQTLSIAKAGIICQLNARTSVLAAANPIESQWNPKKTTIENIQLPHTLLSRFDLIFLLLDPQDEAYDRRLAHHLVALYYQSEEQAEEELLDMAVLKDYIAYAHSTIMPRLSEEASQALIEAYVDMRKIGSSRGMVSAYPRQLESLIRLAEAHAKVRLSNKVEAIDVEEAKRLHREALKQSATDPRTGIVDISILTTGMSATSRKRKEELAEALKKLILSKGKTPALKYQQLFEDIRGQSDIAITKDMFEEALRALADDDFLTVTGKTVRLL
Sequence of UniProt Q96MC6 (Q96MC6 whole entry): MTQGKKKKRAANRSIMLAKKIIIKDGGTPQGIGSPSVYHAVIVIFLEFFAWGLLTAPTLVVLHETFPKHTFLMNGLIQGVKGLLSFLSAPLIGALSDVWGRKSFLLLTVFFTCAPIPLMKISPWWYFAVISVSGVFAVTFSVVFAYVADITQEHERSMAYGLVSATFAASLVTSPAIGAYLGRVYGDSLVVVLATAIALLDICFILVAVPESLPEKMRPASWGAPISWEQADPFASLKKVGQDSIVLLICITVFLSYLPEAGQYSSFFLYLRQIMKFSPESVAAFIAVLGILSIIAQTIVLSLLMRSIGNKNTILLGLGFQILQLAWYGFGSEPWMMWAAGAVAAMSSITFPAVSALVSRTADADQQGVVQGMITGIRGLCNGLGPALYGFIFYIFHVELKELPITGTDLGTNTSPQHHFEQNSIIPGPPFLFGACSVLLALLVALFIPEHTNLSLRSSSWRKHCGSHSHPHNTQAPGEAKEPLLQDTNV
Sequence of UniProt Q96PV6 (Q96PV6 whole entry, looked up): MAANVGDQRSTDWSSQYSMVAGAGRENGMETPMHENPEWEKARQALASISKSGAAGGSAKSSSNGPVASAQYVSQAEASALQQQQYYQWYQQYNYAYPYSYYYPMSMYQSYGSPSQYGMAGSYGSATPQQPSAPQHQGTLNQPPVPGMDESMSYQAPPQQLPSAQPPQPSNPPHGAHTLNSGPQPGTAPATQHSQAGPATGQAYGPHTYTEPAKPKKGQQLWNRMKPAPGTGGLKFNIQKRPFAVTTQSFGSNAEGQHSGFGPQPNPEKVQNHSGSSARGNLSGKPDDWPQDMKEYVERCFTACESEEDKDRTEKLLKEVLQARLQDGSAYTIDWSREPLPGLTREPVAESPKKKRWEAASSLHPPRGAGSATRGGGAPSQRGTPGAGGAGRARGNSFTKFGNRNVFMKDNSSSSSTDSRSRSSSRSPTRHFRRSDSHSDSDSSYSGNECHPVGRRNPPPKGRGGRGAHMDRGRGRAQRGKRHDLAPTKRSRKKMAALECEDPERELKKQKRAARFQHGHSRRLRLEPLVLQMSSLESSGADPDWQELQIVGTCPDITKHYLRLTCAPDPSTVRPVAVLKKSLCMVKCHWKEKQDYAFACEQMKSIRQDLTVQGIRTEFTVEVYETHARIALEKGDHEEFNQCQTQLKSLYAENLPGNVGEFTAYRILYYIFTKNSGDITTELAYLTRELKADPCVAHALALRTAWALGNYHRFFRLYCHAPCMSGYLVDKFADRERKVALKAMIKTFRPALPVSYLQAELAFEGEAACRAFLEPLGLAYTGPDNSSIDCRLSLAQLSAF
Sequence of UniProt Q8N1G4 (Q8N1G4 whole entry, looked up): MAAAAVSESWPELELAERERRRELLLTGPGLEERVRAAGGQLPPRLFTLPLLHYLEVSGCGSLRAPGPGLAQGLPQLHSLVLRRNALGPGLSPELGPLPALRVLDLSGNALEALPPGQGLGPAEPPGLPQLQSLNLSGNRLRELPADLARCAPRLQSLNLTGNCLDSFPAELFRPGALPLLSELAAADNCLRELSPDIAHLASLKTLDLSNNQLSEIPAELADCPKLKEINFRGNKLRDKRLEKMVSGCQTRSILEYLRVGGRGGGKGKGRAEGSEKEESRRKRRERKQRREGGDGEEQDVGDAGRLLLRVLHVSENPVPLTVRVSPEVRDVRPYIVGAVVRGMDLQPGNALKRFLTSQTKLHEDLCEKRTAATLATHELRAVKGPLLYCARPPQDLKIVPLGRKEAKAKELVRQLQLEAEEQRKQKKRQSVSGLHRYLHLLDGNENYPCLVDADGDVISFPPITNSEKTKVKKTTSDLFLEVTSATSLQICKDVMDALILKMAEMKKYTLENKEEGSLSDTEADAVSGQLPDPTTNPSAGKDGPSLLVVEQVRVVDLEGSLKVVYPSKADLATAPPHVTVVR
Sequence of UniProt Q10469 (Q10469 whole entry, looked up): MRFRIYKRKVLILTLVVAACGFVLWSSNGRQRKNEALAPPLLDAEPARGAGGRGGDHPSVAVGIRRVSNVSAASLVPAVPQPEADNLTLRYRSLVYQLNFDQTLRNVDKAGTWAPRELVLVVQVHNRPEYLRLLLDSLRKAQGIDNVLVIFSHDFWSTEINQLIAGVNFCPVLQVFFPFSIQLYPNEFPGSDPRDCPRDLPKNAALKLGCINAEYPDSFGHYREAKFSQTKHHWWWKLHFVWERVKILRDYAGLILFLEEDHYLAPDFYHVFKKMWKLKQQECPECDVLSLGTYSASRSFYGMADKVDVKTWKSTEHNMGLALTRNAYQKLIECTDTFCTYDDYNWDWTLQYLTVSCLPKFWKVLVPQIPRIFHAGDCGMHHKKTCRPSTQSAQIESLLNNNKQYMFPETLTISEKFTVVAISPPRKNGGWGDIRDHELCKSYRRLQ
Sequence of UniProt P10244 (P10244 whole entry, looked up): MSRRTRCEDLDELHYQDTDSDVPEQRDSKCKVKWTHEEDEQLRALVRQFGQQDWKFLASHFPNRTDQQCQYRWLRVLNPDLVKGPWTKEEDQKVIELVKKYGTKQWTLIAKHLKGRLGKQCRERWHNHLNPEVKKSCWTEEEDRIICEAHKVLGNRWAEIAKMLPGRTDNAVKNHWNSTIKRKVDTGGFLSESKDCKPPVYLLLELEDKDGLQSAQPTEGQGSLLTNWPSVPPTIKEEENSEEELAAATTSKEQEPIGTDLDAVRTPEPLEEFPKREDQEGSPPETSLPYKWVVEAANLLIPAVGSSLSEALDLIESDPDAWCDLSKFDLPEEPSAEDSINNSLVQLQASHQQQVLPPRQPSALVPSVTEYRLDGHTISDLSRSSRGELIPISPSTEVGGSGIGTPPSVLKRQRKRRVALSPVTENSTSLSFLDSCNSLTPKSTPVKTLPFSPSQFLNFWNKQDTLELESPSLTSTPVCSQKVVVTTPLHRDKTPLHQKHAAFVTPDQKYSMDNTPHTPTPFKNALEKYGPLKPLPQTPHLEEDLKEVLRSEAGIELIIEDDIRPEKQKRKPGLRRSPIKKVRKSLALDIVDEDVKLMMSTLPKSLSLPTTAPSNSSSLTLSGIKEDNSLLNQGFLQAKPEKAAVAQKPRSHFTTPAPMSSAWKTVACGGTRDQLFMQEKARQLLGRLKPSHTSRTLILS
Sequence of UniProt P45983 (P45983 whole entry, looked up): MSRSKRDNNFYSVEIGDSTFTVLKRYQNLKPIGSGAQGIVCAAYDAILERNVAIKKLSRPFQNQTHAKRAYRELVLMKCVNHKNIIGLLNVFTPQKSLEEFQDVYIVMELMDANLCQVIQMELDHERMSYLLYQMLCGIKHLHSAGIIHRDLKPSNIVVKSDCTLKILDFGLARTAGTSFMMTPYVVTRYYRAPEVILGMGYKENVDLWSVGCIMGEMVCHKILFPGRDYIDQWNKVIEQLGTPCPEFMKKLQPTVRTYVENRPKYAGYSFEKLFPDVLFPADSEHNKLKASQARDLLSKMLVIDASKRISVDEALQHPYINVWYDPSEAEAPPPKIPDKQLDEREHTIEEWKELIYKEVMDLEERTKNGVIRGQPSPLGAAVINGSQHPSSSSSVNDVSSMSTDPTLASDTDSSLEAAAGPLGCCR
Sequence of UniProt Q8IV50 (Q8IV50 whole entry): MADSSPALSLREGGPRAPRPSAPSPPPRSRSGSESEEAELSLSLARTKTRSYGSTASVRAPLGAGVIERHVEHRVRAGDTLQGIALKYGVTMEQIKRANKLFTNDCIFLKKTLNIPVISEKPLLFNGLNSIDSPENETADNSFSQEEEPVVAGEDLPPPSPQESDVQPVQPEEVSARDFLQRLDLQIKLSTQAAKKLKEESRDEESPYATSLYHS

Target	probe-labelled cysteine peptide fold change
MIB1_Q86YT6_103_CAECTNYDLCTVCYHGDK (UniProt Q86YT6)	0.0824
MYBL2_P10244_147_SCWTEEEDRIICEAHK (UniProt P10244)	0.166
MYCBP2_O75592_505_CLHACGISLFDLEK (UniProt O75592)	0.122
MRC2_Q9UBG0_1234_TTSCDTK (UniProt Q9UBG0)	-0.27
MAP4K1_Q92918_334+335_SSSLGIPDADCCR (UniProt Q92918)	-0.26
MGAT2_Q10469_378_IFHAGDCGMHHK (UniProt Q10469)	-0.125
LRCH4_O75427_283_GSALGDLAPSRPPSFSPCPAEDLFPGHR (UniProt O75427)	-1.16
MFN1_Q8IWA4_513_LCSDFQEDIVFR (UniProt Q8IWA4)	-0.0991
MYH9_P35579_671_CIIPNHEKK (UniProt P35579)	-0.188
MYBBP1A_Q9BQG0_338_HYGEHVCTAK (UniProt Q9BQG0)	0.0441
MYCBP2_O75592_3241_DTICELCGESHPYPVTYHMR (UniProt O75592)	-0.0846
LYSMD2_Q8IV50_106_LFTNDCIFLK (UniProt Q8IV50)	-0.192
MAPK8_P45983_163_SDCTLK (UniProt P45983)	-0.283
LY75_O60449-2_1697_NQCTDHGADMISIHNEEENAFILDTLK (UniProt O60449)	-0.0829
LIMS1_P48059_240+252_GLAYCETHYNQLFGDVCFHCNR (UniProt P48059)	0.0277
MORC3_Q14149_671_NDAVILPSCVEAEAK (UniProt Q14149)	-0.296
MKI67_P46013_643_SQHDILQMICSK (UniProt P46013)	-0.612
MLST8_Q9BVC4_34_FWQAHSGICTR (UniProt Q9BVC4)	-0.182
MAGT1_Q9H0U3_87_QCVVCK (UniProt Q9H0U3)	-0.137

Target	probe-labelled cysteine peptide fold change
MYCBP2_O75592_3263_QAHPGCGR (UniProt O75592)	0.0855
MYCBP2_O75592_4318_QVFKEEEEAIKVDLHEGCGR (UniProt O75592)	-0.166
METAP2_P50579_263_IIDCAFTVTFNPK (UniProt P50579)	0.171
MCM3_P25205_119+123+126_TLTSCFLSCVVCVEGIVTK (UniProt P25205)	-0.0216
LRRC47_Q8N1G4_367_LHEDLCEK (UniProt Q8N1G4)	-0.211
MYH9_P35579_988_KLEEEQIILEDQNCK (UniProt P35579)	-0.0561
MED13_Q9UHV7_681_NQCLSAIASDAEQEPK (UniProt Q9UHV7)	0.327
MCM2_P49736_661_FDILCVVR (UniProt P49736)	0.242
MBTD1_Q05BQ5_288_VSESMQYPFKPCMR (UniProt Q05BQ5)	0.00855
LIMS1_P48059_281_AWCVNCFACSTCNTK (UniProt P48059)	0.00276
MFSD14A_Q96MC6_465_HCGSHSHPHNTQAPGEAK (UniProt Q96MC6)	-0.39
LRRFIP1_Q32MZ4_456_CMVEVPQELETSTGHSLEK (UniProt Q32MZ4)	-0.167
MCM6_Q14566_158_THPVHPELVSGTFLCLDCQTVIRDVEQQFK (UniProt Q14566)	0.0358
MSI1_O43347_167_VCEIHFHEINNK<|>MSI2_Q96DH6_168_VCEIHFHEINNK (UniProt Q96DH6+O43347)	0.163
LILRB4_Q8NHJ6_330_SSPAADVQGENFCAAVK (UniProt Q8NHJ6)	-0.385
MCM4_P33991_328_IAEPSVCGR (UniProt P33991)	0.0169
MAPK9_P45984_222_GCVIFQGTDHIDQWNK (UniProt P45984)	-0.0703
MYBBP1A_Q9BQG0_623_SPAESCDLLGDIQTCIR (UniProt Q9BQG0)	-0.0385
LENG8_Q96PV6_584_SLCMVK (UniProt Q96PV6)	-0.193
